Experimental data taken from the supplement of paper PMC10849652.
Of roughly 8,800 targets only a part is listed; those with a hit were picked by preference. About 0.5% of all pairs of compound and target were hits. Unmarked numbers belong to inactive results.

How the values were obtained:
Assay in all cases: log2 fold change, soluble protein after heating vs DMSO (PISA); higher = thermal stabilisation; K562 lysate, 10 uM; active = over 0.2 and 3.5 SD of the protein, either way, in both replicates (recomputed)
alvocidib = compound: CN1CC[C@H](c2c(O)cc(O)c3c(=O)cc(-c4ccccc4Cl)oc23)[C@H](O)C1 [alvocidib]
Method in brief: (§1)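 K562 pellets were dounce-homogenised in PBS pH 7.4 containing 1 mM MgCl2, and the crude extract, at 1 mg/mL protein, was exposed to 10 μM compound for 30 min. Aliquots were heated for 3 min across 48°C-58°C, pooled, brought to 0.5% NP-40 at 4°C and spun at 21,000xg for 90 min, with the supernatant taken as soluble protein. TMTpro 16plex LC-MS/MS with equalised channel sums quantified that protein. Values are log-two fold changes in thermal stability relative to solvent controls, taken from duplicates.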

Tubastatin A = compound: CN1CCc2c(c3ccccc3n2Cc2ccc(C(=O)NO)cc2)C1 [Tubastatin A]
Method in brief: as §1

[1] = compound: CNC(=O)C1=CC=CC=C1NC2=NC(=NC=C2Cl)NC3=C(C=C(C=C3)N4CCOCC4)OC
Method in brief: as §1

defactinib = compound: CNC(=O)c1ccc(Nc2ncc(C(F)(F)F)c(NCc3nccnc3N(C)S(C)(=O)=O)n2)cc1 [defactinib]
Method in brief: as §1

[2] = compound: CNc1nc(-c2ccc3c(N)n[nH]c3c2)cc(N2C[C@@H](C(=O)NC3CCCCC3)CC[C@H]2C)n1
Method in brief: as §1

encorafenib = compound: COC(=O)N[C@@H](C)CNc1nccc(-c2cn(C(C)C)nc2-c2cc(Cl)cc(NS(C)(=O)=O)c2F)n1 [encorafenib]
Method in brief: as §1

[3] = compound: COC(=O)[C@H](CCSC)NC(=O)C1=C(C=C(C=C1)NC[C@H](CS)N)C2=CC=CC=C2
Method in brief: as §1

alisertib = compound: COc1cc(Nc2ncc3c(n2)-c2ccc(Cl)cc2C(c2c(F)cccc2OC)=NC3)ccc1C(=O)O [alisertib]
Method in brief: as §1

[4] = compound: COc1cc2nc(-c3cc(F)ccc3O)nc(N[C@@H]3CNC[C@H]3C(C)(C)O)c2cc1OC
Method in brief: as §1

gefitinib = compound: COc1cc2ncnc(Nc3ccc(F)c(Cl)c3)c2cc1OCCCN1CCOCC1 [gefitinib]
Method in brief: as §1

UniProt Q9UGJ1, sequence (Q9UGJ1 whole entry, looked up): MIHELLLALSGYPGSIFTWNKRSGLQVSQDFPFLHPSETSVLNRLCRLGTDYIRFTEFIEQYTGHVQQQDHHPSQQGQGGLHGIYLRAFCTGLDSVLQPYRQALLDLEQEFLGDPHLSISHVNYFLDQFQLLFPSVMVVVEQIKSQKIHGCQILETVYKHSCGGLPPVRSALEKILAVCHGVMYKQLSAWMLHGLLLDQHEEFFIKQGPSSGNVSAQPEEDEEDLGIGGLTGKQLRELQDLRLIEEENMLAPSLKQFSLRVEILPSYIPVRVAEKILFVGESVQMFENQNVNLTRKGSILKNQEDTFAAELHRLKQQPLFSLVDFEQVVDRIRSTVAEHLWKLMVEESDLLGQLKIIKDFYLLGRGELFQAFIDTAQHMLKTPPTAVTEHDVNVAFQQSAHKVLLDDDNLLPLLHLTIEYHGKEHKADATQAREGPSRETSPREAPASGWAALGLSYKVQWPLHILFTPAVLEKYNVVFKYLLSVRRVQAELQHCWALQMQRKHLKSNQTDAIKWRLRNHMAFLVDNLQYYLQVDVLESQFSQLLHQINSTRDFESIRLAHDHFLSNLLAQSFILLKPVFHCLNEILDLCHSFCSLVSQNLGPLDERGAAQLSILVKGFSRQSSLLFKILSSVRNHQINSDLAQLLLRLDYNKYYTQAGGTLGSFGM
UniProt Q12815, sequence (Q12815 whole entry, looked up): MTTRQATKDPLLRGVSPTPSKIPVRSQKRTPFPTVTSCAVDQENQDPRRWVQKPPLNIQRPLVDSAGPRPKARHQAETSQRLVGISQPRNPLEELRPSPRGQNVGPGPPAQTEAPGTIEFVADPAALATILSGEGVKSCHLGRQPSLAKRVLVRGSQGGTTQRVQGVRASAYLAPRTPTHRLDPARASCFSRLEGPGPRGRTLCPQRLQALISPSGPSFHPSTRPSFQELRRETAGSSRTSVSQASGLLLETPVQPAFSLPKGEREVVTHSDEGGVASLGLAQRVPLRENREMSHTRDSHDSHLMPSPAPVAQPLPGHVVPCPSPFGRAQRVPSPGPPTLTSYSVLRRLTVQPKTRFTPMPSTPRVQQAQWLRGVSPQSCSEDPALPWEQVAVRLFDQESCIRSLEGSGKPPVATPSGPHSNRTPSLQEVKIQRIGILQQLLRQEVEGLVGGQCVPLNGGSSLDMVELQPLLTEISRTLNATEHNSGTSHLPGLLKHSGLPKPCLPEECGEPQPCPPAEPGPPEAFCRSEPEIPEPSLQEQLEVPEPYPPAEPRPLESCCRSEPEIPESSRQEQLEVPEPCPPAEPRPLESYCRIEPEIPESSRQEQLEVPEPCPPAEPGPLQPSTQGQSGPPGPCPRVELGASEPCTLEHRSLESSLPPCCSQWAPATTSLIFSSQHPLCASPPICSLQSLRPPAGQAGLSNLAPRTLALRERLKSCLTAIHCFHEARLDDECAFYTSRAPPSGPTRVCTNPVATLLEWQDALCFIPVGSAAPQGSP
UniProt Q04726, sequence (Q04726 whole entry, looked up): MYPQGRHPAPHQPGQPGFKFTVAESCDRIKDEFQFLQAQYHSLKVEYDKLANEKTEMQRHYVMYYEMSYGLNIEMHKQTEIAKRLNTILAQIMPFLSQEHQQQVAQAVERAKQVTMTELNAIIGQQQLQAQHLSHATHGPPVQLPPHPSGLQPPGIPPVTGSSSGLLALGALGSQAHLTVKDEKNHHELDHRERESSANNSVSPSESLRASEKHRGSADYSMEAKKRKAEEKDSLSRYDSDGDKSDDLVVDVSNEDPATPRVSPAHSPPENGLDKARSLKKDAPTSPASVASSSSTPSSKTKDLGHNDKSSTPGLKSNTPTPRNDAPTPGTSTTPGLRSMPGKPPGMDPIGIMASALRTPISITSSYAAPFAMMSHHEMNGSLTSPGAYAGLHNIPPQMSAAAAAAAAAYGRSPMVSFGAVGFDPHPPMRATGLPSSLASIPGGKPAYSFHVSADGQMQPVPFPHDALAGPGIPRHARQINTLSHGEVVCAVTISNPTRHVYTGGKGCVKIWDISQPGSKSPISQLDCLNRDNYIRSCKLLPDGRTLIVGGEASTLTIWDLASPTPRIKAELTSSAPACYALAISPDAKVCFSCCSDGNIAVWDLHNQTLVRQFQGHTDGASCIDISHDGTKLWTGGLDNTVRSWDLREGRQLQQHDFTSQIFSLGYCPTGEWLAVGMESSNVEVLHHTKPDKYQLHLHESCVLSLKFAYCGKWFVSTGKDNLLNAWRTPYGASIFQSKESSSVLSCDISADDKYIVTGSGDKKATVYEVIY
UniProt Q9NZI7, sequence (Q9NZI7 whole entry, looked up): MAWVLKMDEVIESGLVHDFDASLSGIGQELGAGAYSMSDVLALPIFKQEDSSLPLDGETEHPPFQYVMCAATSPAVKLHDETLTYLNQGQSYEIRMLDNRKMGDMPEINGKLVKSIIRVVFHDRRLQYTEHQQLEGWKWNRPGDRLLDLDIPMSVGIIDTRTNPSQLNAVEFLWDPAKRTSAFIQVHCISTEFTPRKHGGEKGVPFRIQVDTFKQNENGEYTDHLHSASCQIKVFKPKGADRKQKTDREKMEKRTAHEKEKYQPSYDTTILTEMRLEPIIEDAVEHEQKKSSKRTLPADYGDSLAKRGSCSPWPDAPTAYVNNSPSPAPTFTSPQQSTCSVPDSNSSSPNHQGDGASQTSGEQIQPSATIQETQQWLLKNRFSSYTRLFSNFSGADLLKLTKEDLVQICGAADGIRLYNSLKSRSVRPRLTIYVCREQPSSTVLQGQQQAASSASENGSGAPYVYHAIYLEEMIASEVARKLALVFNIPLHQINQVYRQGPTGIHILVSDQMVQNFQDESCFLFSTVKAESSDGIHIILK
UniProt Q9NYB0, sequence (Q9NYB0 whole entry, looked up): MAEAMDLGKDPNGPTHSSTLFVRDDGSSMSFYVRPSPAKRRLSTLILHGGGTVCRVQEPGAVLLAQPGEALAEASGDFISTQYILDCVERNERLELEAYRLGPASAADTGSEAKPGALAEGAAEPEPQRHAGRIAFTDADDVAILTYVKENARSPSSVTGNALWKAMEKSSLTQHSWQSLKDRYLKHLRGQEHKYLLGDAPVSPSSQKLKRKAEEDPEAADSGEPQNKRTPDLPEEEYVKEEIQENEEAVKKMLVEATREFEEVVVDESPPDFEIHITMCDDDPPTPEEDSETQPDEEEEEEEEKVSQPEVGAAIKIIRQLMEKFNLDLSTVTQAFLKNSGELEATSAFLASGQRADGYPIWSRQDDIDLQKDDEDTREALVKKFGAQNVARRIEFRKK
UniProt Q14258, sequence (Q14258 whole entry, looked up): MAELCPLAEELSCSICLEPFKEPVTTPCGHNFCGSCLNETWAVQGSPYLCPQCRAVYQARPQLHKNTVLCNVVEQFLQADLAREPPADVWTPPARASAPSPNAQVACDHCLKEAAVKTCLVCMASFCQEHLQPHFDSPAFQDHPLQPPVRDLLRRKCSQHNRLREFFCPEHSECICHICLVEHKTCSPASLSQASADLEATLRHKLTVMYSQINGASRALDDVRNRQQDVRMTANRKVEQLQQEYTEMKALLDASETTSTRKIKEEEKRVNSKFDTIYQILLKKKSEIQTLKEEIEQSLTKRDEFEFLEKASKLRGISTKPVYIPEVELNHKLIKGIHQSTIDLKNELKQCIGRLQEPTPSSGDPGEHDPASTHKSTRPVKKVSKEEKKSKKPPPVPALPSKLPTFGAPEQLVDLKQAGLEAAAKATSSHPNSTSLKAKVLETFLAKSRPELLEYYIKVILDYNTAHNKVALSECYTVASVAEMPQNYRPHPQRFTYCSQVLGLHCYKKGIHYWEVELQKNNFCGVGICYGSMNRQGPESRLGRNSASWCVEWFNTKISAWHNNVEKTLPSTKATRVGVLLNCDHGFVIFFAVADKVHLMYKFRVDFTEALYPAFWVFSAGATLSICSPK
UniProt Q9NUJ3, sequence (Q9NUJ3 whole entry, looked up): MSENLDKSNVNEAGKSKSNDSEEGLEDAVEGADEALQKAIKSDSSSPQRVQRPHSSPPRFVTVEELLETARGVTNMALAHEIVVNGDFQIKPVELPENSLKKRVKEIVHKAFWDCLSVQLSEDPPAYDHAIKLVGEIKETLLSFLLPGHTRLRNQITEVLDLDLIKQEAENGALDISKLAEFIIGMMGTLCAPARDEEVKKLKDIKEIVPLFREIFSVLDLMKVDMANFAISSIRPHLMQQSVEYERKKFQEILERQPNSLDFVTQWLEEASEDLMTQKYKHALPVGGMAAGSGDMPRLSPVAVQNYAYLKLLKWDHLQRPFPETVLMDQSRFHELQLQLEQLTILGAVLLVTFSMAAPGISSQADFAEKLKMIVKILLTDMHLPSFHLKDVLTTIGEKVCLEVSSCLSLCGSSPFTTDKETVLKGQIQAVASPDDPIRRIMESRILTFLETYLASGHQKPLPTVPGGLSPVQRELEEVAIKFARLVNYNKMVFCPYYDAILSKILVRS
UniProt Q96DX7, sequence (Q96DX7 whole entry, looked up): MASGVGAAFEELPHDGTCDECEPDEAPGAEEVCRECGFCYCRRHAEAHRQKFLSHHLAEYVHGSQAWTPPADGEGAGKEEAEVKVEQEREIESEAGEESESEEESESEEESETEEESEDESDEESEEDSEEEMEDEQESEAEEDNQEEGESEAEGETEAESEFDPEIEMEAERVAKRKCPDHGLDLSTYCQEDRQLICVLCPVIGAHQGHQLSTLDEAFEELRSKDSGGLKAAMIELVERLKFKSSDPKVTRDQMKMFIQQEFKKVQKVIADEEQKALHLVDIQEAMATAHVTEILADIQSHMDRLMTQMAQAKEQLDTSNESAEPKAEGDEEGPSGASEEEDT
UniProt P61960, sequence (P61960 whole entry, looked up): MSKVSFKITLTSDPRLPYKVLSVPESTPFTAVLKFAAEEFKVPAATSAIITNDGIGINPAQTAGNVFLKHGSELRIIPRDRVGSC
UniProt O43399, sequence (O43399 whole entry, looked up): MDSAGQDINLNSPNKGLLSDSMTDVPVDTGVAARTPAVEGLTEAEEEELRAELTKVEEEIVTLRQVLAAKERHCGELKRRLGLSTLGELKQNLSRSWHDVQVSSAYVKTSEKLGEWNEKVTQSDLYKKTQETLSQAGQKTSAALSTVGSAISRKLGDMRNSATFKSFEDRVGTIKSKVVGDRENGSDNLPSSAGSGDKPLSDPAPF

| Target | log2 fold change (alvocidib) | log2 fold change (Tubastatin A) | log2 fold change [1] | log2 fold change (defactinib) | log2 fold change [2] | log2 fold change (encorafenib) | log2 fold change [3] | log2 fold change (alisertib) | log2 fold change [4] | log2 fold change (gefitinib) |
| --- | --- | --- | --- | --- | --- | --- | --- | --- | --- | --- |
| UBP1 (UniProt Q9NZI7) | 0.049 | -0.121 | 0.058 | 0.077 | 0.002 | 0.115 | 0.019 | 0.059 | -0.011 | -0.073 |
| TRIM44 (UniProt Q96DX7) | 0 | -0.013 | 0.057 | -0.045 | 0.04 | -0.047 | -0.034 | 0.041 | -0.121 | 0.088 |
| TLE3 isoform 4 (UniProt Q04726) | 0.023 | 0.002 | -0.013 | 0.004 | 0.024 | 0.014 | -0.019 | -0.016 | 0.002 | -0.037 |
| TBL3 (UniProt Q12788) | -0.019 | -0.08 | 0.014 | 0.016 | 0.01 | -0.021 | 0.072 | 0.015 | 0.006 | -0.123 |
| TELO2 (UniProt Q9Y4R8) | -0.01 | -0.164 | 0.035 | -0.008 | -0.036 | 0.003 | 0.139 | 0.008 | -0.009 | 0.011 |
| TUBGCP3 (UniProt Q96CW5) | -0.003 | -0.094 | 0.026 | 0.022 | -0.024 | 0.024 | 0.011 | 0.044 | -0.017 | 0.056 |
| TOPBP1 (UniProt Q92547) | 0.024 | -0.067 | 0.033 | 0.047 | 0.01 | -0.024 | 0.108 | -0.039 | 0.034 | 0.008 |
| TERF2IP (UniProt Q9NYB0) | 0.087 | 0.014 | 0.009 | -0.008 | 0.019 | 0 | -0.038 | -0.015 | 0.011 | -0.003 |
| TGOLN2 isoform 7 (UniProt O43493) | -0.053 | 0.003 | -0.052 | 0.005 | 0.045 | 0.014 | -0.031 | -0.059 | 0.02 | -0.048 |
| TIMELESS (UniProt Q9UNS1) | -0.017 | -0.149 | 0.031 | 0 | -0.039 | 0.039 | 0.105 | -0.011 | 0.049 | 0.017 |
| TUBGCP4 (UniProt Q9UGJ1) | 0 | -0.081 | 0.007 | -0.023 | -0.025 | -0.049 | 0.047 | -0.007 | -0.018 | -0.043 |
| UFM1 (UniProt P61960) | 0.253 | 0.102 | 0.037 | 0.136 | 0.088 | 0.023 | -0.076 | 0.038 | -0.08 | -0.116 |
| TRAF2 isoform 2 (UniProt Q12933) | -0.006 | -0.006 | 0.025 | -0.013 | 0.01 | 0.004 | -0.198 | 0.003 | -0.007 | -0.04 |
| TROAP (UniProt Q12815) | -0.042 | -0.043 | 0.022 | 0.021 | 0.076 | -0.193 | 0.217 | -0.09 | -0.171 | -0.015 |
| TRIM33 (UniProt H0Y612) | -0.081 | -0.034 | 0.119 | -0.007 | 0.075 | 0.014 | 0.122 | -0.006 | 0.09 | -0.102 |
| TTK (UniProt P33981) | -0.004 | -0.141 | 0.616 (active) | 0.434 (active) | 0.101 | 0.004 | -0.02 | 0.078 | 0.103 | -0.102 |
| TYW3 (UniProt Q6IPR3) | -0.033 | 0.014 | -0.007 | -0.021 | 0.061 | 0.027 | -0.064 | -0.03 | 0.019 | 0.01 |
| TUBE1 (UniProt Q9UJT0) | 0.06 | -0.001 | 0.062 | 0.107 | -0.027 | 0.036 | -0.108 | 0.052 | -0.009 | -0.005 |
| TLK1 isoform 2 (UniProt Q9UKI8) | -0.05 | -0.092 | 0.046 | 0.16 | 0.023 | -0.045 | -0.14 | -0.028 | 0.05 | 0.01 |
| TCP11L1 (UniProt Q9NUJ3) | -0.098 | -0.006 | 0.029 | 0.023 | -0.064 | 0.006 | -0.064 | -0.022 | 0.032 | -0.001 |
| TUBB3 (UniProt Q13509) | -0.001 | -0.081 | 0.006 | 0.023 | -0.034 | -0.004 | 0.072 | 0.007 | 0.007 | -0.016 |
| TRIM25 (UniProt Q14258) | 0.022 | -0.04 | 0.009 | -0.009 | 0.042 | -0.011 | -0.058 | -0.01 | -0.002 | -0.029 |
| TRMT12 (UniProt Q53H54) | -0.022 | -0.106 | -0.113 | -0.058 | 0.007 | 0.041 | 0.088 | -0.031 | 0.018 | 0.123 |
| TRIM11 (UniProt Q96F44) | -0.015 | -0.021 | 0.037 | 0.016 | -0.007 | 0.029 | 0.053 | -0.026 | -0.055 | 0.004 |
| TPD52L2 isoform 7 (UniProt O43399) | -0.043 | 0.062 | -0.005 | 0.023 | 0.086 | -0.026 | 0.008 | -0.01 | 0.037 | 0.02 |
| TRAPPC9 isoform 2 (UniProt Q96Q05) | -0.017 | -0.128 | 0.002 | -0.011 | -0.075 | 0.022 | -0.015 | -0.036 | 0.021 | -0.017 |
| TOE1 (UniProt Q96GM8) | -0.01 | -0.136 | 0.027 | 0.019 | -0.044 | -0.034 | 0.165 | -0.041 | -0.011 | -0.047 |
